Screening results from PubChem.
An excerpt weighted towards active compounds, which were near 2.1% of everything screened.
aSyn UTR inh: MLPCN primary screen, SNCA 5' untranslated region | alpha-synuclein 5'UTR reporter, inhibitor activity | inhibition, % (tested at 7.5 µM) | 300,000 compounds, 0.82% hits | AID 1813, 2009; in the data active means inhibition above about 60%; inconclusive means no clear call, values can overlap the other calls;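 further: H4 neuroglioblastoma cells stably carrying SNCA 5'UTR luciferase fusion; 0% = DMSO wells and 100% = positive control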
Shn3 inh set2: reduction of Shn3 3'UTR firefly luciferase signal, primary screen, Schnurri-3 inhibitor project, cell-based, Clone20 osteoblasts, set 2. Clone20 osteoblast Shn3 3'UTR firefly luciferase, 24 h. inhibition, % at 12.5 µM. 360,000 compounds, 0.52% hits;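 active means mean inhibition of at least 75% with every replicate also reaching 75%; inconclusive means mean inhibition at least 75% but some replicate below; inactive means mean inhibition below 75%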;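 further: 0% = median of neutral control wells and 100% = pilot-screen positive control compound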
LMP1 NFkB inh: EBV LMP1-driven NF-kappaB luciferase reporter inhibitors, primary screen, cell-based, luminescence, single point; LMP1-induced NF-kappaB luciferase reporter cells; inhibition, % at 12.5 µM; 350,000 compounds, 0.69% hits; AID 504558, 2011; in the data active means inhibition above about 41%; inconclusive means no clear call, values can overlap the other calls;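 further: 0% = neutral control wells and 100% = reference inhibitor control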
MITF TRPM1 inh: inhibitors of MITF-dependent TRPM1 promoter reporter, primary screen, cell-based, SK-MEL-5, single point, luciferase. inhibition, % at 12.5 µM. 330,000 compounds, 0.83% hits. SK-MEL-5 TRPM1 promoter luciferase, 24 h;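 active means mean inhibition across replicates of 60% or more, whatever share of single replicates reaches that level; inconclusive means some that reach 60%, reason not given; inactive means mean inhibition across replicates below 60%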
PAX8 inh HTS: inhibitors of PAX8-driven TPO luciferase reporter, primary screen, RMG-I cells, single concentration. 360,000 compounds, 1.2% hits. SteadyGlo, 24 h. inhibition, % at 12.6 µM;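 active means mean replicate inhibition at least 60% with every replicate also reaching 60%; inconclusive means only one of the two criteria is met; inactive means mean below 60% and not all replicates reaching 60%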;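 further: luciferase light reporting Pax8 driven TPO promoter activity; plate controls were median of neutral control wells for no effect and mitoxantrone controls for full effect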
Active calls of the source: *; ? = inconclusive; / = no result given.

SMILES | aSyn UTR inh | Shn3 inh set2 | LMP1 NFkB inh | MITF TRPM1 inh | PAX8 inh HTS
COc1ccccc1C1c2ccc3ccccc3c2Oc2ncn(CCCO)c(=N)c21 (configuration not stated) | -6.6 | 18.5 | 1.6 | 61.6* | /
Cc1ccc(C(=O)O)cc1NC(=O)C1=CSCCO1 | 1.5 | 4.3 | -4.1 | -3.8 | -2.6
O=C(Nc1nc2c(s1)CCCC2)c1nn(Cc2ccccc2)c(=O)c2ccccc12 | 20.9 | 16.2 | 4.3 | -5.3 | -0.3
CCCSc1nsc(NC(=O)c2cccnc2OCC)n1 | -72.1 | 12.3 | -1.3 | 8.5 | 25.3
COc1ccc(NC(=S)NCc2cccs2)cc1 | -41.7 | -4.7 | 56.6* | -16.1 | -11.2
CCN1CCN(/C=N/c2nc3c(s2)CCCC3)CC1 | 65.6* | 45.3 | 55.2* | ? | /
COc1ccc(NC(=O)Nc2ccc3c(c2)C(=O)N([C@H](C)CO)C[C@@H](C)[C@@H](CN(C)C(=O)Cc2ccccc2)OCCCC[C@H](C)O3)cc1 | / | / | / | / | 98.9*
COc1ccc2c(c1)C(c1ccc(C)o1)=NNC(c1cccnc1)=N2 | -16.7 | 4.9 | -6.2 | 2.7 | -10.1
CCC[C@@H](CN1CCC[C@H]1CN1C(N)=NC[C@@H]1Cc1ccccc1)N1C[C@@H]([C@H](C)CC)N(CCCC2CCCC2)C1=N | / | 93.0* | 32.8 | 28.9 | /
CCNC(=O)[C@@H]1[C@@H](CO)[C@@H]2Cn3c(ccc(/C=C/c4ccccc4)c3=O)[C@@H]2N1C(C)=O | / | / | / | / | -0.3
COc1cccc(N2CC(C(=O)Nc3nnc(SCC(=O)NCC4CCCO4)s3)CC2=O)c1 (configuration not stated) | 1.6 | -4.4 | -4.2 | 6.0 | -3.7
Nc1nc(NCC(=O)O)nc(NC2CCCCC2)c1[N+](=O)[O-] | 21.4 | -2.1 | 1.3 | 3.2 | -30.9
COc1cccc(C#Cc2ccc([C@@H]3[C@@H](CO)N(C(=O)C4CCC4)[C@H]3C#N)cc2)c1 | / | / | / | / | 70.1*
COC1=C(C)C(=O)C2=C(C1=O)C1C3CC4=C(C(=O)C(OC)=C(C)C4=O)C(CNC(=O)C(C)=O)N3C(C#N)C(C2)N1C (configuration not stated) | / | 93.8* | 76.6* | 114.1* | 105.9*
CN1CCN(c2ccc([N+](=O)[O-])cc2C(=O)N2CCOCC2)CC1 | 0.6 | -7.0 | -1.3 | 0.7 | -9.2
CC(=O)NC(=S)NNC(=O)C(c1ccccc1)c1ccccc1 | 1.7 | 20.9 | 8.7 | 16.1 | 16.8
CCN(Cc1ccccc1)S(=O)(=O)c1ccc(C(=O)N(CCCN(C)C)c2nc3cc(C)cc(C)c3s2)cc1 | -13.2 | 2.4 | -7.3 | 90.0* | 22.7
N#Cc1ccccc1Cn1cc(/C=C/[N+](=O)[O-])c2ccccc21 | -1.0 | 96.2* | 24.4 | 91.0* | -6.8
CC1(C(=O)NC2CCN(Cc3ccccc3)CC2)CCN1CCc1ccccc1 (configuration not stated) | / | -11.8 | / | / | 6.5
COc1ccc(-c2ccnc3cc(C(=O)O)nn23)cc1 | 11.3 | 4.6 | 56.8* | 1.6 | 1.2
C[C@H](CO)N1C[C@H](C)[C@@H](CN(C)Cc2ccccc2)OCCCC[C@H](C)Oc2ccc(NC(=O)Nc3ccc(C(F)(F)F)cc3)cc2C1=O | / | / | / | / | 95.2*
CCN(CC)S(=O)(=O)c1ccc(-c2cc(C(=O)OC)sc2C(F)(F)F)cc1 | -0.1 | -0.5 | / | / | 1.2
C[C@@H]1CCCCO[C@H](CN(C)C(=O)Cc2ccccc2)[C@H](C)CN([C@@H](C)CO)C(=O)c2cc(NC(=O)Nc3ccc(C(F)(F)F)cc3)ccc2O1 | / | / | / | / | 78.6*
CCOC(=O)Cc1csc(NC(=O)c2c(O)c3ccccc3n(CC(C)C)c2=O)n1 | 74.6* | 10.3 | 9.2 | 19.0 | /
CCCC(=O)NC(c1ccc(OC)cc1)c1c(O)ccc2ccccc12 (configuration not stated) | 6.4 | 0.0 | -8.2 | 21.7 | 7.4
CCOc1ccc(NC(=O)c2ccccc2O)cc1 | -66.3 | -64.9 | -14.8 | -85.0 | /
COC(=O)c1ccc(CSc2nnc(-c3c[nH]c4ccccc34)n2C)o1 | -22.0 | 6.5 | -4.6 | -3.3 | -2.0
